The record followed here is PubChem BioAssay AID504406 (Broad Institute, 2011).

Structures are written as SMILES. Out of some 320,000 compounds screened, about 190 (0.059%) were called active. For the sample, actives were picked, then their nearest neighbours and some compounds at random. Values without a mark were called inactive. No stated cut-off is given here; in the data, active means inhibition above about 10% (passing the limit was not always enough); inconclusive means no clear call, values can overlap the other calls.

UDP-galactopyranose mutase (Mycobacterium tuberculosis (strain ATCC 25618 / H37Rv)), sequence (P9WIQ1 whole entry, looked up): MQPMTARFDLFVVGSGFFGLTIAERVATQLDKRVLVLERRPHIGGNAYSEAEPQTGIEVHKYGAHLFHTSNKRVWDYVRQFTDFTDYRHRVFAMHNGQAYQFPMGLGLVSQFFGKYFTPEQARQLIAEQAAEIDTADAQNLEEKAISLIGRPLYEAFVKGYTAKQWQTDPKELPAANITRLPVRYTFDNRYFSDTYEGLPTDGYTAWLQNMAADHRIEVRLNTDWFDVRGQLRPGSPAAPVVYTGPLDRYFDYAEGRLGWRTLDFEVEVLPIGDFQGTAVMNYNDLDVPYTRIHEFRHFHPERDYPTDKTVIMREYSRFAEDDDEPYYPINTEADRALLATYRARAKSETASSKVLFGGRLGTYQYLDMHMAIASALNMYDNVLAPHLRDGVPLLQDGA

This experiment addresses UDP-galactopyranose mutase (Mycobacterium tuberculosis (strain ATCC 25618 / H37Rv)) (UniProt P9WIQ1). Briefly: M. tuberculosis UGM enzyme inhibitors, primary screen, biochemical, fluorescence polarization, single point (AID 504406). As to conditions: purified UGM, fluorescence polarization probe displacement; at 10 µM; active compounds read high.
What is called inhibition is the relative decrease from the control value, in per cent. `CC(C)CNC(=O)C(=O)NCC(c1ccc2c(c1)OCO2)N1CCOCC1` (centres undefined): the inhibition was -1.37%.

`CCOC(=O)c1ccc(NC(=S)N2CCN(c3ccccn3)CC2)cc1`: the inhibition was 0.665%.

On to `COc1ccc(/C=C(/NC(=O)c2ccco2)C(=O)Nc2ccc(C(C)=O)cc2)cc1`, for which the inhibition was 0.676%.

Take `O=C(O)c1ccc(F)c(S(=O)(=O)Nc2ccccc2)c1`: the inhibition is 2.67%.

Regarding `O=C(CN1C(=O)c2ccc([N+](=O)[O-])cc2C1=O)Nc1nnc(C2CC2)s1`, the inhibition is 0.737%.

As for `Cc1cc(C(=O)OCC(=O)Nc2ccc(F)c(F)c2)c(C)o1`, the inhibition was -0.0838%.

In the case of `COc1ccnc(Oc2ccccc2)c1-c1ncn[nH]1`, the inhibition was 1.4%.

In the case of `O=C(NCc1nnc(SCC(=O)N2CCCc3ccccc32)o1)c1ccccc1F`, the inhibition was -0.239%.

With `CCn1c(SCC(=O)Nc2sc(C)c(C)c2C#N)nnc1C1CC1`, the inhibition was 2.46%.

Take `ONC(=Nc1ccccc1)c1ccccc1Cl`: the inhibition was 0.392%.

For `CC(C)c1csc(CN2CCC(CO)(Cc3ccccc3)CC2)n1`, the inhibition is 1.24%.

For the molecule `O=C(NCc1ccco1)C1CCCN1S(=O)(=O)c1ccccc1C(F)(F)F` (centres undefined), the inhibition is 5.45%.

Turning to `COc1ccc([N+](=O)[O-])cc1N(CC(=O)Nc1ccccc1C(=O)N1CCOCC1)S(C)(=O)=O`, the inhibition was -1.48%.

Turning to `COc1ccc(N2CCN(C(=O)c3cccs3)CC2)cc1`, the inhibition was -0.405%.

Take `CC(=O)Nc1ccc(S(=O)(=O)NC(C)C(=O)OCCOc2ccc(F)cc2)cc1` (centres undefined): the inhibition is -1.41%.

With `COc1cccc(CNC(=O)CCC2CCCN(C(=O)c3ccoc3C)C2)c1` (centres undefined), the inhibition is -0.384%.

Turning to `C#CCNC(=O)[C@H](Cc1ccc(C(=O)c2ccccc2)cc1)NC(=O)OC(C)(C)C`, the inhibition is -0.186%.

For the molecule `Cc1ccc(C(=O)CSc2nc3ccccc3c(=O)n2N)o1`, the inhibition was -2.34%.

In the case of `COC(=O)/C=C(\Oc1ccccc1)C1(O)CCCCC1`, the inhibition is -0.0675%.

Regarding `CCOC(=O)N1CCC(Nc2c(NCCCN3CCN(CC)CC3)c(=O)c2=O)CC1`, the inhibition was -1.72%.

Turning to `COc1ccc(-c2cc(C(=O)N3CCN(c4ccc(F)cc4)CC3)no2)cc1`, the inhibition was 0.979%.

With `COc1ccc(N(CC(=O)NC2CCCCC2)C(=O)CNC(=O)c2ccco2)c(OC)c1`, the inhibition was 2.4%.

Regarding `Cc1c(Cl)cccc1NC(=O)CCC(=O)N/N=C/c1ccco1`, the inhibition was 2.71%.

As to `Cc1ccc(NS(=O)(=O)c2ccc(F)cc2)nc1`, the inhibition was -0.636%.

`COc1cccc2cc(/C(C)=N/NC(=O)c3ccco3)oc12`: the inhibition is 1.34%.

For the molecule `CSCCC(NS(=O)(=O)c1ccc2c(c1)oc(=O)n2C)C(=O)NCc1ccccc1` (centres undefined), the inhibition was 7.62%.

As to `COCCN(C(=O)C(C)C)c1nnc(-c2ccc(C(C)(C)C)cc2)s1`, the inhibition is 2.82%.

For the molecule `O=C(NCC#CCSc1nnc(-c2cccc3ccccc23)o1)c1cccs1`, the inhibition is 0.904%.

In the case of `O=C(Cc1cccs1)NCc1cccc(C(F)(F)F)c1`, the inhibition was 0.316%.

Regarding `O=C(OCc1cc(=O)n2ccsc2n1)C1(c2ccc(Cl)cc2)CC1`, the inhibition was -0.701%.

In the case of `O=C(CCCN1CCc2[nH]c3ccc(F)cc3c2C1)c1ccc(F)cc1`, the inhibition was -0.464%.

On to `CCCCN(CC)CCNC(=O)CCNC(=O)Cn1ccc2ccccc2c1=O`, for which the inhibition was 0.375%.

For `COCCNc1nc2nonc2nc1N(C)Cc1ccc(C)cc1`, the inhibition is 0.32%.

For the molecule `O=C(COc1cc(Cl)c(Cl)cc1Cl)NCCc1ccccn1`, the inhibition is 1.96%.

Take `CC(OC(=O)CCC(=O)c1ccccc1)C(=O)Nc1ccc(F)cc1` (centres undefined): the inhibition was 0.19%.

Take `COc1ccccc1NC(=O)N1CCCC1C(=O)NCc1cccs1` (centres undefined): the inhibition is 0.501%.

For the molecule `CCc1ccc(C(=O)N2CCN(S(=O)(=O)c3sc(C(=O)O)c(C)c3C(=O)O)CC2)cc1`, the inhibition was 2.51%.

As to `COc1ccc(NC(=O)CN(Cc2ccccc2)S(C)(=O)=O)cc1OC`, the inhibition is -0.501%.

`Cc1cc(NC(=O)CCS(=O)(=O)c2ccc(F)cc2)no1`: the inhibition is 1.59%.

As for `CN1CCN(S(=O)(=O)c2cccc(C(=O)N3CCc4ccccc43)c2)CC1`, the inhibition is 2.67%.

As for `COCCCNC(NC(=O)c1ccc(C)cc1)C(Cl)(Cl)Cl` (centres undefined), the inhibition is -0.407%.

For `O=C(COC(=O)CCCSc1nc2ccccc2[nH]1)Nc1ccc(Oc2ccccc2)cc1`, the inhibition was -1.64%.

Consider `Cc1nc(NCc2ccccc2)c(C(N)=O)c2c1COC(C)(C)C2`, for which the inhibition is -0.415%.

For the molecule `COc1ccc(N2CCN(S(=O)(=O)c3cc(Br)cnc3N)CC2)cc1`, the inhibition is 1.41%.

Turning to `O=C(NNC1=NCCC1)c1cccc(S(=O)(=O)N2CCCCC2)c1`, the inhibition is 2.86%.

Take `O=C(C[n+]1cc(Br)cc2ccccc21)c1ccc(F)cc1`: the inhibition was -0.457%.

Regarding `CCOC(=O)c1c(NC(=O)CN2C(=O)NC3(CCC(C)CC3)C2=O)sc(C)c1CC` (centres undefined), the inhibition is -4.1%.

For `COC(=O)c1c(NC(=O)COc2ccc(Cl)cc2Cl)sc2c1CC(C)(C)NC2(C)C`, the inhibition is -3.8%.

On to `Oc1ccc2ccc3cccc[n+]3c2c1`, for which the inhibition was 45.7% (active).

Consider `CCN1CC=C2C(C#N)=C(N)C(C#N)(C#N)[C@H](c3ccoc3)[C@H]2C1`, for which the inhibition is 13.1% (active).

With `Cn1c(=O)cc(OCC(=O)N2CCN(c3ccccc3F)CC2)c2ccccc21`, the inhibition was 0.591%.

Take `CC(=O)Nc1ccc(NC(=O)C2CCCN2S(=O)(=O)c2cccc(C(F)(F)F)c2)cc1` (centres undefined): the inhibition is -2.31%.

For `CC1CCC2(CC1)NC(=O)N(CC(=O)c1cccn1C)C2=O` (centres undefined), the inhibition is -1.14%.

On to `CCCCCCCCc1c(O)nc(-n2[nH]c(C)c(CCO)c2=O)[nH]c1=O`, for which the inhibition was 2.37%.

For the molecule `O=C(Nc1ccc(F)c(Cl)c1)C1CCN(S(=O)(=O)c2cccnc2)CC1`, the inhibition is 0.143%.

Take `Nc1ncc(CN2CCCC(C(=O)Nc3ccc(-c4ccco4)cc3)C2)cn1` (centres undefined): the inhibition was -0.194%.

For `O=C(O)CCS(=O)(=O)c1ccc(-c2ccccc2)cc1`, the inhibition is 0.58%.

`O=C(CC1Oc2ccccc2NC1=O)NCCCN1CCN(Cc2ccccc2)CC1` (centres undefined): the inhibition was -0.871%.

With `O=[N+]([O-])c1cc(S(=O)(=O)Nc2cccc(Cl)c2)ccc1N=Nc1c(O)[nH]c2ccccc12`, the inhibition is 3.07%.
